From PubChem BioAssay (EPA / NIEHS)
Calls of active or inactive are those of the source. Rule for the calls: active = hit-call score of the fitted dose curve at least 0.9, where 1 is the maximum; inactive = score below 0.9.

Columns and labels:
[1] = ATG_GLI_CIS: Attagene CIS-FACTORIAL HepG2 Assay for human Zinc Finger Protein GLI1 (AID 2282945); settings: HepG2, Attagene cis-factorial reporter mRNA, GLI element; actives raise or lower the signal
In short: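 HepG2 cells transiently transfected with cis-promoter multiplexed reporter units report endogenous transcription factor activity. After 24 h chemical exposure, reporter mRNA was quantified by RT-PCR, 6-FAM labelling, HpaI digestion and capillary electrophoresis, with bidirectional fitting against DMSO.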

[2] = ATG_GRE_CIS: Attagene CIS-FACTORIAL HepG2 Assay for human Glucocorticoid Response Elements (GRE) (AID 2282947); settings: HepG2 GRE cis-reporter, Attagene multiplex mRNA; actives raise or lower the signal
In short: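 Following 24 h chemical exposure of transiently transfected HepG2 cells, total RNA was reverse-transcribed and reporter cDNA amplified, fluorescently labelled and sized by capillary electrophoresis. Signal gain or loss was fitted relative to DMSO vehicle.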

[3] = ATG_ISRE_CIS: Attagene CIS-FACTORIAL HepG2 Assay for human Interferon Regulatory Factor 1 (IRF1) binding to an Interferon-Stimulated Response Element (ISRE) (AID 2282948); settings: HepG2 ISRE cis-reporter (Attagene), mRNA transcription readout; actives raise or lower the signal
In short: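 Transiently transfected HepG2 cells carrying cis-element reporter units, dosed 24 hours. Reporter mRNA quantified by RT-PCR, fluorescent primer extension, HpaI digestion and capillary electrophoresis. Bidirectional fitting relative to DMSO.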

[4] = ATG_M_32_CIS: Attagene CIS-FACTORIAL HepG2 Assay for M32 Transcription Factor (Internal Marker) (AID 2282949); settings: HepG2 Attagene cis-factorial M32 reporter, mRNA; actives raise or lower the signal;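 note: background control marker of the multiplexed CIS panel rather than a real target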
In short: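 Fluorescent capillary electrophoresis peaks of HpaI-digested, FAM-labelled RT-PCR reporter products give the signal. Source: transiently transfected human liver HepG2 cells, 24 h after chemical dosing; bidirectional fitting against DMSO.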

[5] = ATG_M_06_CIS: Attagene CIS-FACTORIAL HepG2 Assay for M06 Transcription Factor (Internal Marker) (AID 2282950); settings: HepG2 Attagene CIS-FACTORIAL M06 internal marker reporter; actives raise or lower the signal
In short: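 Measured 24 h post-dosing in transiently transfected HepG2 cells, this internal-marker endpoint reports reporter mRNA via RT-PCR with fluorescent primer extension and capillary electrophoresis. DMSO served as negative control and baseline for bidirectional fitting.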

[6] = molecular target: Hypoxia-inducible factor 1-alpha (Homo sapiens) (UniProt Q16665); assay: ATG_HIF1a_CIS: Attagene CIS-FACTORIAL HepG2 Assay for human Hypoxia Inducible Factor 1 (HIF1A) (AID 2282951); settings: HepG2 Attagene cis-factorial HIF1a reporter transcription; actives raise or lower the signal
In short: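 Cis-element reporter constructs were transiently transfected into HepG2 cells, which were treated for 24 h; reporter RNA was reverse-transcribed, amplified, labelled and resolved by capillary electrophoresis.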

[7] = molecular target: Heat shock factor protein 1 (Homo sapiens) (UniProt Q00613); assay: ATG_HSE_CIS: Attagene CIS-FACTORIAL HepG2 Assay for human Heat Shock Transcription Factor 1 (HSE) (AID 2282953); settings: HepG2 HSE cis-reporter, Attagene RNA transcription; actives raise or lower the signal
In short: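 Reporter mRNA induction in HepG2 is measured 24 h after dosing, using transiently transfected multiplexed cis-regulated reporter units. Signal comes from capillary electrophoresis of labelled RT-PCR products, with DMSO as negative control.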

[8] = ATG_MRE_CIS: Attagene CIS-FACTORIAL HepG2 Assay for human Metal Responsive Element (MRE) (AID 2282954); settings: HepG2 MRE cis-reporter transcription, Attagene multiplex; actives raise or lower the signal
In short: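 Step one: transfect HepG2 with cis-regulated reporter units. Step two: dose 24 h. Step three: isolate RNA, RT-PCR, 6-FAM label, HpaI digest, capillary electrophoresis. Fit bidirectionally to DMSO.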

[9] = molecular target: Paired box protein Pax-6 (Homo sapiens) (UniProt P26367); assay: ATG_Pax6_CIS: Attagene CIS-FACTORIAL HepG2 Assay for human Paired Box 6 (PAX6) (AID 2282956); settings: HepG2 CIS-FACTORIAL PAX6 reporter transcription, RNA readout; actives raise or lower the signal
In short: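 HepG2 cells transiently transfected with cis-promoter-driven multiplexed reporter units sensing endogenous transcription factor activity; 24 h chemical exposure. Reporter mRNA quantified by RT-PCR, 6-FAM labelling, HpaI digestion and capillary electrophoresis; bidirectional fit versus DMSO baseline.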

[10] = ATG_PXRE_CIS: Attagene CIS-FACTORIAL HepG2 Assay for human Pregnane X Receptor Element (PXRE) (AID 2282957); settings: HepG2 Attagene CIS-FACTORIAL PXRE reporter, mRNA; actives raise or lower the signal
In short: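 Multiplexed cis-reporter assay in transiently transfected human HepG2 cells; 24 h chemical exposure. Reporter transcripts quantified by RT-PCR with fluorescent labeling and capillary electrophoresis.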

[11] = ATG_Sox_CIS: Attagene CIS-FACTORIAL HepG2 Assay for human SRY-box transcription factor (SOX) (AID 2282960); settings: HepG2 Attagene cis-factorial SOX reporter, mRNA; actives raise or lower the signal
In short: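 Fluorescence-labelled cDNA fragments from reporter transcripts, sized by CE, give the signal. Cells: HepG2, transiently transfected with cis-regulated reporter units. Exposure 24 h; DMSO negative control; bidirectional curve fitting.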

[12] = molecular target: Transcription factor Sp1 (Homo sapiens) (UniProt P08047); assay: ATG_Sp1_CIS: Attagene CIS-FACTORIAL HepG2 Assay for human Specificity Protein 1 (Sp1) (AID 2282961); settings: HepG2 Sp1 cis-reporter transcription, actives raise or lower the signal
In short: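 Chemicals are dosed onto HepG2 cells transfected with multiple cis-promoter reporter constructs, and after 24 h reporter RNA is reverse-transcribed, PCR-amplified and resolved by capillary electrophoresis for fluorescence quantitation; activity is scored up or down against DMSO.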

[13] = ATG_SREBP_CIS: Attagene CIS-FACTORIAL HepG2 Assay for human Sterol Regulatory Element Binding (SREBP) (AID 2282962); settings: HepG2 Attagene cis-factorial SREBP reporter, mRNA; actives raise or lower the signal
In short: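 HepG2 cells transiently transfected with multiplexed cis-promoter reporter units sensing endogenous transcription factors; reporter mRNA measured 24 h after dosing by RT-PCR, 6-FAM labeling, HpaI digestion and capillary electrophoresis. Bidirectional fit versus DMSO.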

[14] = molecular target: Signal transducer and activator of transcription 3 (Homo sapiens) (UniProt P40763); assay: ATG_STAT3_CIS: Attagene CIS-FACTORIAL HepG2 Assay for human Signal Transducer and Activator of Transcription 3 (STAT3) (AID 2282963); settings: HepG2, Attagene cis-factorial STAT3 reporter transcription; actives raise or lower the signal
In short: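 Transcript-level reporter assay. HepG2 transient MRTU transfection, 24 h exposure, fluorescence detection after RT-PCR and CE; DMSO baseline.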

[15] = ATG_TA_CIS: Attagene CIS-FACTORIAL HepG2 Assay for human TA Basal Promoter (AID 2282964); settings: HepG2 Attagene CIS-factorial TA basal promoter reporter; actives raise or lower the signal
In short: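 Cis-factorial format in HepG2: reporters report endogenous factors, not chimeric Gal4 fusions. After 24 h treatment, reporter transcripts were measured by RT-PCR-capillary electrophoresis fluorescence, analysed bidirectionally versus DMSO.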

[16] = molecular target: Hepatocyte nuclear factor 6 (Homo sapiens) (UniProt Q9UBC0); assay: ATG_HNF6_CIS: Attagene CIS-FACTORIAL HepG2 Assay for human Hepatocyte Nuclear Factor 6 (HNF6) (AID 2282952); settings: HepG2 Attagene cis-factorial HNF6 reporter transcription; actives raise or lower the signal
In short: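 Cells are HepG2 carrying transiently transfected cis-promoter reporter units. Treatment lasts 24 h, after which reporter transcripts are reverse-transcribed, amplified, FAM-labelled and sized by capillary electrophoresis. DMSO serves as baseline.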

[17] = ATG_RORE_CIS: Attagene CIS-FACTORIAL HepG2 Assay for human RAR-related Orphan Receptor Element (RORE) (AID 2282959); settings: HepG2 Attagene cis-factorial RORE reporter, mRNA; actives raise or lower the signal
In short: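 Transfect HepG2 with MRTUs; treat 24 h; extract RNA; RT with oligo(dT); PCR with reporter-specific primers; 6-FAM primer extension; HpaI digest 2 h at 37 C; capillary electrophoresis. Fit vs DMSO, bidirectional.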

[18] = ATG_PBREM_CIS: Attagene CIS-FACTORIAL HepG2 Assay for human Phenobarbital-responsive Enhancer Module (PBREM) (AID 2282955); settings: HepG2 PBREM cis-reporter, Attagene multiplexed transcription; actives raise or lower the signal
In short: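 Multiplexed cis-reporter readout in human hepatoma HepG2 cells; PBREM-regulated transcript quantified after 24 h exposure by fluorescent RT-PCR fragment analysis. Signal changes up or down fitted relative to DMSO.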

[19] = ATG_PPRE_CIS: Attagene CIS-FACTORIAL HepG2 Assay for human Peroxisome Proliferator-activated Response Element (PPRE) (AID 2282958); settings: HepG2 PPRE cis-element reporter, Attagene transcription factor profiling; actives raise or lower the signal
In short: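 DMSO served as negative control and baseline for bidirectional curve fitting. Signal came from PPRE-regulated reporter mRNA in HepG2 cells, measured 24 h post-dosing by RT-PCR, 6-FAM primer extension and capillary electrophoresis.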

Measured: AC50

Sequence of Paired box protein Pax-6 (Homo sapiens) (P26367 whole entry, looked up): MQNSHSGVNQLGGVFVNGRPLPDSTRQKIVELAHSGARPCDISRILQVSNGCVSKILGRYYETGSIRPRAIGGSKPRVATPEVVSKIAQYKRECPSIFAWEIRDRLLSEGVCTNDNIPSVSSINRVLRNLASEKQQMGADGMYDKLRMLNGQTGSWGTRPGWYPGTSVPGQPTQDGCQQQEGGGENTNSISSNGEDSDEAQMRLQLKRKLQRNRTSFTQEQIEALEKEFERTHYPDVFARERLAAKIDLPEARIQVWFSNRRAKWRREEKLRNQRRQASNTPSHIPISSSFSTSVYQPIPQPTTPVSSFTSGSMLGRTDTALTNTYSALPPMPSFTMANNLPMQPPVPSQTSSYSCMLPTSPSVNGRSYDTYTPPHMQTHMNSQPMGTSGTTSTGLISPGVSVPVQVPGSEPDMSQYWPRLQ
Sequence of Heat shock factor protein 1 (Homo sapiens) (Q00613 whole entry, looked up): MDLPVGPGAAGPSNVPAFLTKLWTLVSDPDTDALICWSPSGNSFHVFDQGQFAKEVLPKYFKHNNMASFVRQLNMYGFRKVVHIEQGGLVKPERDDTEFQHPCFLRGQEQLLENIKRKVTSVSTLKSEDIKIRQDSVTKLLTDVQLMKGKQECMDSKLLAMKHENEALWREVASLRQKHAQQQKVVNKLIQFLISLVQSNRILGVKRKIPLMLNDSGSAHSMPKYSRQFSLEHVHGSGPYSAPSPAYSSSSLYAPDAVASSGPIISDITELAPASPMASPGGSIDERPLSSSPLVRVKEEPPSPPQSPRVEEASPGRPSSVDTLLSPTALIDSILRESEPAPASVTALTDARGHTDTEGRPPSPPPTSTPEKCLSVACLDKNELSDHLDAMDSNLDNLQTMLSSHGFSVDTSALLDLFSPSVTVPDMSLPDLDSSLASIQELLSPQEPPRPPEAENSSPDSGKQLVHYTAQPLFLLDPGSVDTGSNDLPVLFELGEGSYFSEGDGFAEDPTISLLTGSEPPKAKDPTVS
Sequence of Transcription factor Sp1 (Homo sapiens) (P08047 whole entry, looked up): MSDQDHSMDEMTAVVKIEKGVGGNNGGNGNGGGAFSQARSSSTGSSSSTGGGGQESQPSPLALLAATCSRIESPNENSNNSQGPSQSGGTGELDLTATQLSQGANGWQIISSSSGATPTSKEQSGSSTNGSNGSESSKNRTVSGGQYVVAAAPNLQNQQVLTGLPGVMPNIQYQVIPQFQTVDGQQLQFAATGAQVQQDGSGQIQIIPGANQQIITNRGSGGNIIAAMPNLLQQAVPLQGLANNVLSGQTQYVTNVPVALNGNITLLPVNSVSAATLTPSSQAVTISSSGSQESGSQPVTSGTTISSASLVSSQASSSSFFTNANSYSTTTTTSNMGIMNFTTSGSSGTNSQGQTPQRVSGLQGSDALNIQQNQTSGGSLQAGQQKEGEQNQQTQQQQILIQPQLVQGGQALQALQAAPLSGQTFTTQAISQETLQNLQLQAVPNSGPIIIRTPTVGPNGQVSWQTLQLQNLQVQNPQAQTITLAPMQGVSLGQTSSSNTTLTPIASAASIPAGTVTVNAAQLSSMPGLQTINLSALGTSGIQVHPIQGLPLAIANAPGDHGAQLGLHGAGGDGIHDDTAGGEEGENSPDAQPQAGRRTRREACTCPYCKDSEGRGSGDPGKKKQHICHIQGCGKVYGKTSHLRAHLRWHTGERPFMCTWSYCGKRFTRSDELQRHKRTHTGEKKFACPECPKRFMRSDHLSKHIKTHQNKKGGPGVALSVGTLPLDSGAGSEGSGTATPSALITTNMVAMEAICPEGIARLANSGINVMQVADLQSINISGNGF
Sequence of Hypoxia-inducible factor 1-alpha (Homo sapiens) (Q16665 whole entry, looked up): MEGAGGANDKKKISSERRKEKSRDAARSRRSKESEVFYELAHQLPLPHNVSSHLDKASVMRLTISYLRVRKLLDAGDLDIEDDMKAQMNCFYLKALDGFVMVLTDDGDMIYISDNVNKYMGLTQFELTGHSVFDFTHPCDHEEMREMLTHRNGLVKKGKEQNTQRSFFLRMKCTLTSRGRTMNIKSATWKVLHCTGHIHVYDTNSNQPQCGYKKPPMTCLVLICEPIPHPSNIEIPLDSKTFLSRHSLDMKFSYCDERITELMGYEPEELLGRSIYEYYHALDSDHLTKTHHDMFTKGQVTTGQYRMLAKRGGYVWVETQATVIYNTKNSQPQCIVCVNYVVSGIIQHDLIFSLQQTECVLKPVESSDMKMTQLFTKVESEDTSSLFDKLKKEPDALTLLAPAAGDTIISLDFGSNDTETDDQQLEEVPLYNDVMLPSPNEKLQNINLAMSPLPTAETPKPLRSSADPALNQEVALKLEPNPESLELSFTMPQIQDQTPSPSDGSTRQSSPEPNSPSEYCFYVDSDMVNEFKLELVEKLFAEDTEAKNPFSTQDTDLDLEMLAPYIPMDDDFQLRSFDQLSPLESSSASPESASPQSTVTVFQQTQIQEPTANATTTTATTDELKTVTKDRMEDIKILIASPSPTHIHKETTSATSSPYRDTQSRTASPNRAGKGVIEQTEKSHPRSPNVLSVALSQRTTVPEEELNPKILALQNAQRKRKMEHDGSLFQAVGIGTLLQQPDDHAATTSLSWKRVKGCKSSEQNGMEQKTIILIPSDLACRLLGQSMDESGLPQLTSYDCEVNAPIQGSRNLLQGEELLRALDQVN
Sequence of Signal transducer and activator of transcription 3 (Homo sapiens) (P40763 whole entry, looked up): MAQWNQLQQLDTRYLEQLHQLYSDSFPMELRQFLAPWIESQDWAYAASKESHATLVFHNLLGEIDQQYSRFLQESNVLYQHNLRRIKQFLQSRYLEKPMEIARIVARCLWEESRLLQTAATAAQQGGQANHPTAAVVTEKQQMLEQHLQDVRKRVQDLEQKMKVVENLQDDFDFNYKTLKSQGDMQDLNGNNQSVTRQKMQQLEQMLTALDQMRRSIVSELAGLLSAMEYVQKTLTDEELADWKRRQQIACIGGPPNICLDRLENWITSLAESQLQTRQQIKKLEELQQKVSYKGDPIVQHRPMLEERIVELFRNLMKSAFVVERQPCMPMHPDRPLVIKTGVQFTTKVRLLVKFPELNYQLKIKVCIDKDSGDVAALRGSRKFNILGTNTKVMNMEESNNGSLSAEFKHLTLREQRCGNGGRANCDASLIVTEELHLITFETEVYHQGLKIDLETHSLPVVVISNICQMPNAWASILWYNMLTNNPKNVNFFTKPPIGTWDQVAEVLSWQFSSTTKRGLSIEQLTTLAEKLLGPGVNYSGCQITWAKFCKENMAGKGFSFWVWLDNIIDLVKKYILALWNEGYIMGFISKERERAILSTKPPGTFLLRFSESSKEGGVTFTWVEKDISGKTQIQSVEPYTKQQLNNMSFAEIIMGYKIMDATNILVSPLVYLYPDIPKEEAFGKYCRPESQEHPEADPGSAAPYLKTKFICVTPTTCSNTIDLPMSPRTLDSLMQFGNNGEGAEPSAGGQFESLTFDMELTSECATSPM
Sequence of Hepatocyte nuclear factor 6 (Homo sapiens) (Q9UBC0 whole entry, looked up): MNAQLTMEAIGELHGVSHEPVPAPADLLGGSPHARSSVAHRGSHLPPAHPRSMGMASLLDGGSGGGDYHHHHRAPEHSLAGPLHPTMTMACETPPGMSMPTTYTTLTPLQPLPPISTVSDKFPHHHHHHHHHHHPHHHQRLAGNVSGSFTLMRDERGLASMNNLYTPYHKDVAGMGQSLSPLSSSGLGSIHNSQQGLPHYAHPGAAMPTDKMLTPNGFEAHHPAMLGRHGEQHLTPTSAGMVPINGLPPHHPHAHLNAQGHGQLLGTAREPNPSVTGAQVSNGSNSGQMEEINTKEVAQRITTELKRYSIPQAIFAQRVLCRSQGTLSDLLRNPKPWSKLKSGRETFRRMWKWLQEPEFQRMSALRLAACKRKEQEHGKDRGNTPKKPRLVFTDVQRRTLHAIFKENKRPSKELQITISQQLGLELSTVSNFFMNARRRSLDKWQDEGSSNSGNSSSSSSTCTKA

CCCC(CCC)C(=O)O
not listed: [16] | [17] | [18] | [19]
inactive: all other assays above

CCCCCCCCCCCCCCO
active: [16] 177 µM | [7] 117 µM | [10] 100 µM | [13] 171 µM | [14] 158 µM
not listed: [2] | [17] | [18] | [19]
inactive: all other assays above

CCOC(N)=O
not listed: [2] | [16] | [18] | [19]
inactive: all other assays above

CCCCCCCC1CCC(=O)O1 (centres undefined)
not listed: [16] | [19]
inactive: all other assays above

c1ccc(C(O[C@@H]2CCCN(CCc3ccc4c(c3)OCO4)C2)c2ccccc2)cc1
active: [6] 47.1 µM | [7] 55 µM | [8] 33 µM | [9] 44.3 µM | [10] 0.514 µM | [13] 10.7 µM | [15] 55.3 µM
not listed: [16] | [18] | [19]
inactive: all other assays above

CCCCN1C(=O)[C@@H]([C@H](O)C2CCCCC2)NC(=O)C12CCN(Cc1ccc(Oc3ccc(C(=O)O)cc3)cc1)CC2
active: [3] 93.5 µM | [8] 75.8 µM | [10] 93.5 µM | [15] 31.7 µM
not listed: [2] | [16] | [19]
inactive: all other assays above

O=C1CN(N=Cc2ccc([N+](=O)[O-])o2)C(=O)N1
active: [6] 27.3 µM
not listed: [16]
inactive: all other assays above

NNC(=O)c1ccncc1
not listed: [6] | [19]
inactive: all other assays above
